# Values joined by “and” are separate entries in the source; they are usually repeats but may differ in a detail not shown here. Equal values may be shown once. Results filed as inconclusive are left out. Active and inactive are the calls of the source. Calls come from the whole dose curve; as a rule, active = well fitted cell-killing curve with a large enough effect; inconclusive = small, poorly fitted or top-dose-only effect, or effect the other way; inactive = flat fitted curve, though single readings scatter.
# Experiment: qHTS assay for cell viability of HEK293 cells (AID 743288); note: nearly all actives have a fitted effect of over 50% in size
# Conditions: ATP luminescence (CellTiter-Glo), 18 h, hits give low values
# Text: National Center for Advancing Translational Sciences [NCATS]
# NIH Chemical Genomics Center [NCGC]
# U.S. Environmental Protection Agency [EPA]
# National Institutes of Environmental Health Sciences [NIEHS]
# National Toxicology Program [NTP]
# U.S. Food and Drug Administration [FDA]
# The CellTiter-Glo Luminescent Cell Viability Assay (Promega, Madison, WI) is a homogeneous method to determine the number of viable cells in culture based on quantitation of the ATP present, which signals the presence of metabolically active cells. This cell viability assay was used to screen environmental chemicals in the Hek293 cell line.
# Tox21 Assay Protocol Summary:
# Cell viability after compound treatment was measured using a luciferase-coupled ATP quantitation assay (CellTiter-Glo viability assay, Promega, Madison, WI) in parental HEK293 cells. Total intracellular ATP content corresponds to the number of metabolically competent cells after compound treatment. The cells were dispensed at 2,000 cells/5 uL/well in 1,536-well white/solid bottom assay plates using a Flying Reagent Dispenser (Aurora Discovery, San Diego, CA). The cells were incubated a minimum of 5 h at 37 C, followed by the addition of 23 nL of compounds dissolved in DMSO, positive controls or DMSO only using a pintool work station (Kalypsys, San Diego, CA). The assay plates were incubated for 18 h at 37 C, followed by the addition of 5 uL/well of CellTiter-Glo reagent. After 30 min incubation at room temperature, the luminescence intensity of the plates was measured using a ViewLux plate reader (PerkinElmer, Shelton, CT).
# % is set by controls: 0 for no effect and ±100 for the full control effect.
row,Compound,max response
1,CCCCCCc1ccc(O)cc1O,-5.8% (inactive) and 9.71% (inactive)
2,O=C(O)CCCCC(=O)O,0.134% (inactive)
3,CC(=O)Oc1ccc(C(c2ccc(OC(C)=O)cc2)c2ccccn2)cc1,-9.96% (inactive)
4,CC(C)(Oc1ccc(Cl)cc1)C(=O)O,-4.41% (inactive)
5,Cc1cc(=O)n(-c2ccccc2)n1C,-2.36% (inactive)
6,CN(C)/N=N/c1nc[nH]c1C(N)=O,4.22% (inactive)
7,C=C(CC)C(=O)c1ccc(OCC(=O)O)c(Cl)c1Cl,-7.15% (inactive)
8,COC1=CC(=O)C[C@@H](C)[C@]12Oc1c(Cl)c(OC)cc(OC)c1C2=O,-14.5% (inactive)
9,C[C@]12CC[C@@H]3c4ccc(O)cc4CC[C@H]3[C@@H]1CC[C@@H]2O,-9.32% (inactive)
10,CC(O)C(=O)O (centres undefined),1.72% (inactive)
11,O=C1OC(c2ccc(O)cc2)(c2ccc(O)cc2)c2ccccc21,-1.91% (inactive) and -6.06% (inactive)
12,C=CCc1ccc(O)c(OC)c1,-4.89% (inactive) and -5.68% (inactive)
13,NC(=NCCCCCCN=C(N)/N=C(\N)Nc1ccc(Cl)cc1)/N=C(\N)Nc1ccc(Cl)cc1,-23.7% (inactive) and -11.7% (inactive) and -27.9% (inactive)
14,Nc1ccc(C(=O)O)cc1,7.36% (inactive)
15,C[C@H]1C[C@H]2[C@@H]3CCC4=CC(=O)C=C[C@]4(C)[C@@]3(Cl)[C@@H](O)C[C@]2(C)[C@@]1(O)C(=O)CO,-18.8% (inactive)
16,Oc1ccc(O)cc1,-28.2% (inactive)
17,CC/C(=C(/CC)c1ccc(O)cc1)c1ccc(O)cc1,-28.4% (inactive) and -12.5% (inactive)
18,CC(O)(P(=O)(O)O)P(=O)(O)O,-5.92% (inactive)
19,O=c1ccc2ccccc2o1,8.9% (inactive) and -9.16% (inactive) and -5.08% (inactive)
